AID504770 – E. coli YBA685 growth inhibition, screen for V. cholerae RctB inhibitors. z-score (test concentration not listed). hit rate 0.27% among 130,000. E. coli YBA685 rctB-dependent plasmid, OD600 growth, 3 h; hits give low values; in the data active = z-score below about -2, passing the limit was not always enough
PV pol inh – inhibitors of poliovirus RNA polymerase binding and polymerization | poliovirus polymerase elongation, fluorescence polarization; hits give low values | % elongation, % (compound at 16.7 µg/mL) | hit rate 0.66% among 150,000 | AID 588519; in the data active = % elongation below about 90%
MenB inh – Mtb MenB enzyme inhibition; P9WNP5; MenB enzyme assay, absorbance read-out; inhibition, % (concentration not given with the values); hit rate 0.43% among 100,000; AID 540299; in the data active = inhibition above about 21%, passing the limit was not always enough
Target sequence (P9WNP5 whole entry, looked up): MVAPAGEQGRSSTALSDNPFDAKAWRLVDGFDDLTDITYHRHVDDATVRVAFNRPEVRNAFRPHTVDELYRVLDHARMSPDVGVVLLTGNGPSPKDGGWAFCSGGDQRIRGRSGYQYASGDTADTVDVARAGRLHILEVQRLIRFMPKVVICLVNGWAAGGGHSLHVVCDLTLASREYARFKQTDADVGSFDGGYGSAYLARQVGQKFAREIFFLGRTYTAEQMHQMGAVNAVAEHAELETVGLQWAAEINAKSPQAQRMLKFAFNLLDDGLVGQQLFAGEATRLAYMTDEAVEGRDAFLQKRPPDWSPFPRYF
MbtI inh – blocks the Mycobacterium tuberculosis siderophore enzyme MbtI. P9WFX0. purified MbtI enzyme, fluorescence intensity read-out. inhibition, % (concentration not given with the values). hit rate 0.89% among 100,000; in the data active = inhibition mostly above about 56%, no sharp cut-off; inactive = mostly below about 77%
Of the large screens only hits and unclear results are named; the others gave an inactive call. An excerpt weighted towards active compounds, which were near 1.4% of everything screened.

Cc1cc2nc3ccc(=[N+](C)C)cc-3sc2cc1N	PV pol inh 2.0 (no result: MbtI inh)
COc1ccc(-c2n[nH]c(=S)n2/N=C/c2ccccc2Br)cc1OC	none
COC(=O)c1ccc(NC(C)=O)c(C(=O)OC)c1	none (no result: PV pol inh, MenB inh, MbtI inh)
O=C(O)CC1C(=O)NC(=Nc2ccccc2)N1c1ccccc1 (stereo unspecified)	none
CCOC(=O)c1c(NC(=O)c2ccccc2C(=O)O)sc2c1CCCC2	none
Cn1c(=O)sn(-c2ccccc2)c1=O	AID504770 -5.2, MbtI inh 100
CCC(N)C12CC3CC(CC(C3)C1)C2 (stereo unspecified)	PV pol inh 86.0 (no result: MbtI inh)
CC(=O)C1=C(c2ccc(Cl)c(Cl)c2)N(C(C)=O)n2c(C)nnc2S1	none (no result: AID504770, MenB inh, MbtI inh)
O=C(CSc1nc2ccccc2c(=O)n1CCc1ccccc1)NCc1ccccc1	none (no result: PV pol inh, MenB inh, MbtI inh)
CC(C)NC(=O)CCCc1nnc2n3nc(-c4ccccc4)nc3c3ccccc3n12	none (no result: PV pol inh, MenB inh, MbtI inh)
CCC(=O)C1(Sc2nc3ccccc3[nH]2)CC(C)(C)OC1=O (stereo unspecified)	MbtI inh 102
Nc1nc(N)nc(-c2ccccc2)n1	none
Cc1ccc(NC(=O)Nc2cn(CC(C)C)c(=O)c3ccccc23)cc1N(C)C	PV pol inh 73.0 (no result: AID504770, MenB inh, MbtI inh)
c1c(SSc2cn3c(n2)CCC3)nc2n1CCC2	MbtI inh 93.2
CC(C)c1ccc(-c2noc(C3CCCN(C(=O)c4ccccc4)C3)n2)cc1 (stereo unspecified)	none
CC1=C(c2ccc(Cl)cc2)S(=O)(=O)N=C1N1CCC(C(=O)NCc2ccccc2F)CC1	none (no result: AID504770, MenB inh, MbtI inh)
Cc1cc(F)c(F)c(C(=O)N2CCCCCC2)c1Cl	MenB inh 34
COC(=O)c1ccccc1S(=O)(=O)NC(=O)Nc1nc(C)c2c(n1)CCS(=O)(=O)C2	none
Cc1cccc(C(=O)Nc2nccs2)c1	AID504770 -3.1 (no result: PV pol inh, MenB inh, MbtI inh)
O=S(=O)(CS(=O)(=O)Sc1ccc(Cl)cc1)Sc1ccc(Cl)cc1	AID504770 -3.55
CCOC(=O)C1=C(C)NC(=S)NC1c1ccc(-c2ccccc2Cl)o1 (stereo unspecified)	MenB inh 60
On1ccccc1=S	AID504770 -5.3, MbtI inh 92
CC(C)(C)C(=O)Nc1ccc2c(c1)OCO2	none (no result: MenB inh)
CNc1cnn(C23CC4CC(CC(CC(=O)O)(C4)C2)C3)c(=O)c1Cl	none
S=c1n(CN2CCOCC2)c2ccccc2n1-c1ccccc1	PV pol inh 72, MbtI inh 99
CCOC(=O)Nc1ccc2c(c1)N(C(=O)CCNC)c1ccccc1S2	none
S=c1[nH]nc(CCCOc2ccc(Cl)cc2Cl)o1	PV pol inh 87.0, MbtI inh 89.6
N=C(N)SCP(=O)(c1ccccc1)c1ccccc1	MenB inh 49
O=S(=O)(c1ccc(Br)cc1)N1CCNCC1	none (no result: MbtI inh)
Cc1oc2c(c1C(=O)NCc1ccccc1)C(=O)c1ccccc1C2=O	none
Clc1ccc(CSc2ncccn2)cc1	none
Cc1cnc2c(c1)N1CCC2CC1	MenB inh 39.3
Cc1ccccc1-n1c(SCC(=O)O)nc2sc3c(c2c1=O)CC(C)(C)OC3	none
CN(C)C(=S)c1nc2ccccc2s1	none
CCn1c(-c2nonc2NC(C)=O)n[nH]c1=S	MbtI inh 65
COc1ccc(/C(O)=C/c2nc3cc(C)ccc3oc2=O)c(OC)c1	none
S=c1nc2c(n[nH]1)c1ccccc1n2Cc1ccccc1	PV pol inh 73.0 (no result: MbtI inh)
CC(=O)NC(NC(C)=O)c1ccc2c(c1)OCO2	MenB inh 31
O=C1C2CN3CCN(C2)CC1(c1ccccc1)C3	none (no result: PV pol inh, MenB inh)
O=C(O)CCC(=O)OC[C@@H](NC(=O)C(Cl)Cl)[C@H](O)c1ccc([N+](=O)[O-])cc1	none
CC(=O)Nc1ccccc1OCCOc1ccccc1NC(C)=O	none (no result: PV pol inh, MenB inh, MbtI inh)
CC1(C)CC(N2C(=O)c3ccccc3C2(O)Cc2ccccc2)CC(C)(C)N1 (stereo unspecified)	none (no result: MbtI inh)
N#CC(C#N)=C(N)/C(C#N)=C/c1cccs1	none
O=C(NC1CCN(Cc2ccccc2)CC1)c1ccc(Cn2c(=O)c3ccccc3n(Cc3ccc(Cl)cc3)c2=O)cc1	none (no result: AID504770, MenB inh, MbtI inh)
O=C1N=C(N2CCCCC2)S/C1=C\c1cccs1	none (no result: MbtI inh)
Brc1ccc(NCc2ccco2)cc1	none
O=C(O)CC1C(=O)NN=C2c3ccccc3N=CN21 (stereo unspecified)	PV pol inh 78
COc1ccc(-c2cc(-c3ccccc3)c(C#N)c(SCC(O)CS(=O)(=O)Cc3ccccc3)n2)cc1 (stereo unspecified)	none (no result: AID504770, MenB inh, MbtI inh)
O=C(O)c1ccccc1-c1c2cc(Br)c(=O)cc-2oc2[c]([Hg])c(O)c(Br)cc12	MbtI inh 103.8
CCCCS(=O)(=O)CC(O)CSc1nc(-c2ccc(C)cc2)cc(-c2ccccc2)c1C#N (stereo unspecified)	PV pol inh 81 (no result: AID504770, MenB inh, MbtI inh)
O=c1c2ccccc2nnn1CSC(=S)N1CCCC1	none
O=c1[nH]c(CN2CCNCC2)nc2ccccc12	none
CC(C)(C)NC(=O)Cc1ccccc1	MenB inh 38.4
O=C1C(=Cc2ccccc2)C(=O)c2ccccc21	MbtI inh 95
NC(=O)CN1C(=O)C(O)(CC(=O)/C=C\c2ccccc2)c2ccccc21 (stereo unspecified)	MenB inh 43
Cc1[nH]cnc1CN1CCN(C/C=C/c2ccccc2)CC1	none
C[n+]1c(CF)sc2ccccc21	MbtI inh 97 (no result: MenB inh)
Cc1nnc(SCC(=O)Nc2ccc(Cl)cc2Cl)n1C	none (no result: MenB inh)
O/N=C1/CCCc2nn(-c3ccccc3)nc21	PV pol inh 62.0 (no result: MbtI inh)
O=C(Nc1sc2c(c1C(=O)O)CCCC2)c1ccc(Br)cc1	PV pol inh 85 (no result: MbtI inh)
Cc1ccc(-n2c(C)cc(/C=N/NC3CCS(=O)(=O)C3)c2C)cc1 (stereo unspecified)	none
Cc1cc2nc(CSc3ccccc3NC(=O)c3ccc4c(c3)OCO4)cc(=O)n2o1	none
c1cc(CNc2ccc(N3CCCC3)cc2)ccn1	MbtI inh 100
CC1(C)N=C(c2ccccc2)C(=S)N1C(=O)c1ccccc1	MbtI inh 57
COC(CNC(=O)c1ccc(/C=C2\Oc3ccccc3NC2=O)cc1)OC	none
CCn1c2ccccc2c2nc(C)sc21	none (no result: MbtI inh)
Cc1ccc(N/C=C/C(=O)c2ccc(C)o2)c(O)c1	none
O=C(NNc1ncnc2ccccc12)c1ccc(Br)cc1	none
[O-]c1n[n+](-c2ccccc2)no1	AID504770 -3 (no result: MbtI inh)
O=C(CSc1ccccn1)c1ccc(F)cc1	MbtI inh 86
Cc1cc(C)n(CCCO)c(=O)c1C#N	AID504770 -2.9
Cc1ccccc1N1C(=O)NC(=O)/C(=C\C=C\c2ccco2)C1=O	MbtI inh 65.8
COc1ccc(-c2cn3c(C)c(C(=O)N4CCc5ccccc54)sc3n2)cc1	none
NNC(=S)/N=C/c1ccco1	none
O=C(CSC1CCS(=O)(=O)C1)OCc1c(Cl)cccc1Cl (stereo unspecified)	none
COc1cc(-c2ccc(/C=C3\SC(=N)N(c4nccs4)C3=O)o2)c(OC)cc1Cl	MbtI inh 56
CN(C)C1CCS(=O)(=O)C1 (stereo unspecified)	none
N#Cc1ccc(S(=O)(=O)N2CCNCC2)cc1	MenB inh 27
COC(=O)c1ccsc1N1C(=O)C=CC1=O	MbtI inh 94 (no result: PV pol inh)
N#Cc1c(C(F)(F)F)cc(-c2ccccc2)[nH]c1=S	none (no result: MbtI inh)
CCCn1c(SCC(=O)N2CCCC2)nnc1C(C)C	AID504770 -3.1
CSc1nc2c(sc(=S)n2-c2ccccc2C)c(=O)n1-c1ccccc1C	MbtI inh 62

Screens (PubChem BioAssay)
